# Test results from PubChem BioAssay (Tox21).
# A number with no mark means an inactive call. Inconclusive results are not listed. A call without a number means that no potency is given here. Active and inactive are the calls of the source. Unless noted, the call rests on the fitted dose curve; in most records, active means well fitted curve in the direction sought with a large enough effect in the repeat runs; inconclusive means weak or mixed curves; inactive means no such curve, though single readings can be large; an effect the other way counts as inactive or inconclusive.
# Columns and labels:
# [1] = A CellTox Green Cytotoxicity Assay to monitor cytotoxicity in HepG2 cells - 8 hour (AID 1224890); further: nearly all actives have a fitted effect of over 45% in size
# Outline: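 HepG2 cells were seeded together with the CellTox Green dye at 600 cells/well, left 5 h at 37 C/5% CO2, then given compounds in DMSO. Fluorescence from dye bound to dead-cell DNA was read repeatedly over 40 h of treatment at 37 C.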
# [2] = qHTS assay to identify small molecule antagonists of the estrogen receptor alpha (ER-alpha) signaling pathway using the BG1 cell line in the presence of 0.1 nM 17-beta-estradiol - cell viability counter screen (AID 1259241); further: nearly all actives have a fitted effect of over 40% in size; further: potency means the concentration at half of the fitted maximal effect
# Outline: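 Cells were plated and left 24 hr, compounds in DMSO were pinned in, 17beta-estradiol was added to 0.1 nM final, and after 22 hr CellTiter-Fluor reagent was added for 30 min before fluorescence was read.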
# [3] = qHTS assay to identify small molecule antagonists of the androgen receptor (AR) signaling pathway using the MDA cell line in the presence of 0.5 nM R1881 - cell viability counter screen (AID 1259242); further: nearly all actives have a fitted effect of over 45% in size; further: potency means the concentration at half of the fitted maximal effect
# Outline: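 MDA-kb2 cells (human breast carcinoma, stably carrying MMTV-luciferase reporter) were exposed to compounds with 0.5 nM R1881 (final) for 16 hr at 37C, 0% CO2; viability then read as live-cell protease fluorescence (CellTiter-Fluor, 30 min) in the same wells.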
# [4] = target: Estrogen receptor (Homo sapiens) (UniProt P03372); assay: qHTS assay to identify small molecule antagonists of the estrogen receptor alpha (ER-alpha) signaling pathway using the BG1 cell line in the presence of 0.1 nM 17-beta-estradiol (AID 1259244); further: nearly all actives have a fitted effect of over 50% in size
# Outline: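 VM7Luc4E2 cells (endogenous full-length ER-alpha, stable 4xERE-luciferase) were grown 5 days in phenol red-free medium with charcoal-stripped FBS, then exposed 22 h at 37C to compounds plus 0.1 nM (final) 17beta-estradiol; ONE-Glo luminescence read-out.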
# [5] = qHTS assay to identify small molecule HDAC inhibitors (AID 1259364); further: nearly all actives have a fitted effect of over 45% in size; further: potency means the concentration at half of the fitted maximal effect; on activity change, negative = inhibition: top concentration of the series differs between compounds
# Outline: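 Wild-type HCT-116 cells were plated overnight, exposed to compounds for 2 h at 37 °C, then given HDAC-Glo class I/II luminogenic reagent for 30 min at room temperature before luminescence was read.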
# [6] = qHTS assay to identify small molecule HDAC inhibitors - cell viability counter screen (AID 1259365); further: series mostly up to about 92 µM; nearly all actives have a fitted effect of over 50% in size
# Outline: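 Counter screen in wild-type HCT-116 cells: compounds dissolved in DMSO are pin-transferred onto overnight-plated cells and left 2hr at 37C. ATP-based CellTiter-Glo luminescence then measures viable cells.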
# [7] = qHTS assay to identify small molecule agonists of the sonic hedgehog signaling (Shh) pathway - cell viability counter screen (AID 1259366); further: nearly all actives have a fitted effect of over 50% in size; further: potency means the concentration at half of the fitted maximal effect
# Outline: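 Cells are plated at 2,000 per well and left 4hr at 37C, 5% CO2 before compound addition. After 23hr of treatment, CellTiter-Fluor reagent is added for 1hr at 37C and fluorescence is measured.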
# [8] = qHTS assay to identify small molecule antagonists of the sonic hedgehog signaling (Shh) pathway - cell viability counter screen (AID 1259367); further: nearly all actives have a fitted effect of over 55% in size; further: potency means the concentration at half of the fitted maximal effect
# Outline: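 NIH/3T3-derived Gli1-Luc reporter cells, 2,000/well, plated 4 hr before compound addition, then stimulated with conditioned medium for 24 hr at 37C. Viability measured in the same wells by CellTiter-Fluor fluorescence, reagent added at 23 hr for 1 hr.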
# [9] = qHTS assay to identify small molecule agonists of the sonic hedgehog signaling (Shh) pathway (AID 1259368; calls by dose curve; further: series mostly up to about 92 µM; nearly all actives have a fitted effect of over 15% in size)
# Outline: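 NIH/3T3-derived 3T3Gli1-Luc cells carrying a stably integrated Gli1 response element–firefly luciferase reporter were plated, left 4 hr at 37 C, then given compounds in DMSO for 24 hr. Luminescence was read 30 min after adding luciferase reagent.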
# [10] = qHTS assay to identify small molecule antagonists of the sonic hedgehog signaling (Shh) pathway (AID 1259369; calls by dose curve; further: nearly all actives have a fitted effect of over 45% in size)
# Outline: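 NIH/3T3-derived 3T3Gli1-Luc cells with stably integrated Gli1-Luc reporter were preincubated 4hr at 37 C, then given compounds in DMSO plus Shh conditioned medium and incubated 24hr. Firefly luciferase luminescence read after 30min reagent at room temperature.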
# [11] = qHTS assay to identify small molecule agonists of the androgen receptor (AR) signaling pathway in the presence of an antagonist - cell viability counter screen (AID 1259379); further: nearly all actives have a fitted effect of over 25% in size; further: potency means the concentration at half of the fitted maximal effect; on activity change, negative = cytotoxicity: series mostly up to about 92 µM
# Outline: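 MDA-kb2 human breast carcinoma cells (stable MMTV-luciferase, AR/GR responsive) were seeded 3,000 cells/well, pre-incubated 5 hr at 37C without CO2, then given 3.0uM nilutamide and compounds at 15 concentrations for 16 hr. Viability was read by CellTiter-Fluor fluorescence.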
# [12] = qHTS assay to identify small molecule antagonists of the estrogen receptor beta (ER-beta) signaling pathway - cell viability counter screen (AID 1259382); further: series mostly up to about 92 µM; nearly all actives have a fitted effect of over 55% in size
# Outline: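 ER-beta-UAS-bla HEK293T cells (2,000/well, 2% charcoal-stripped FBS) were pre-incubated 6 hr at 37C, then given compound plus 1nM final 17-beta-estradiol for 16 hr. Viability was read in the same wells by CellTiter-Glo luminescence after 30 min at room temperature.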
# [13] = target: Estrogen receptor (Homo sapiens) (UniProt P03372); assay: qHTS assay to identify small molecule agonists of the estrogen receptor alpha (ER-alpha) signaling pathway in the presence of an antagonist (AID 1259383; calls by dose curve; further: top concentration of the series differs between compounds; nearly all actives have a fitted effect of over 15% in size)
# Outline: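 VM7Luc4E2 cells (endogenous full-length ER-alpha, 4×ERE-luciferase) were precultured 5 days in phenol red-free medium with 10% charcoal-stripped FBS, given 10.0nM ICI-182,780 (final), then treated with compounds at 15 concentrations for 22hr at 37C; luminescence read with ONE-Glo.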
# [14] = qHTS assay to identify small molecule agonists or antagonists of the thyroid stimulating hormone receptor (TSHR) signaling pathway - wild type cell line counter screen (AID 1259384; calls by dose curve)
# Outline: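 Wild-type Hek293 cells, 800/well, 18 h at 37C, then compound with Ro20-1724 for 30 min RT. cAMP by HTRF (cAMP-d2/anti-cAMP cryptate), 1 h RT, fluorescence read. 15 concentrations, triplicates.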
# [15] = target: Estrogen receptor beta (Homo sapiens) (UniProt Q92731); assay: qHTS assay to identify small molecule agonists of the estrogen receptor beta (ER-beta) signaling pathway (AID 1259377; active means well fitted activation curve with a large enough effect in the signal ratio in the repeat runs, not every such curve was filed as active; the % refers to the signal ratio)
# Outline: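 Agonist mode cell assay in GripTite HEK293T cells expressing an ER-beta fusion that drives beta-lactamase from an Upstream Activator Sequence; 16 hr compound exposure at 37C, then 2 h LiveBLAzer B/G FRET substrate at room temperature, fluorescence read-out.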
# [16] = target: Estrogen receptor beta (Homo sapiens) (UniProt Q92731); assay: qHTS assay to identify small molecule antagonists of the estrogen receptor beta (ER-beta) signaling pathway (AID 1259378; active means well fitted inhibition curve with a large enough effect in the signal ratio in the repeat runs, not every such curve was filed as active; the % refers to the signal ratio)
# Outline: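 ER-beta-UAS-bla HEK293T cells in 2% charcoal-stripped FBS medium treated with compound plus 1nM final 17-beta-estradiol for 16 hr at 37C. Beta-lactamase reporter read by FRET substrate fluorescence after 2 hours at room temperature.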
# [17] = qHTS assay to identify small molecule agonists of the estrogen receptor beta (ER-beta) signaling pathway - cell viability counter screen (AID 1259380); further: nearly all actives have a fitted effect of over 30% in size
# Outline: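 ER-beta-UAS-bla HEK293T cells in medium with 2% charcoal-stripped FBS were preincubated 6 hr at 37C, dosed with compound in DMSO for 16 hr, then after the bla read, CellTiter-Glo was added for 30 min at room temperature; luminescence recorded.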
# Chain of Estrogen receptor (Homo sapiens) (P03372 whole entry, looked up): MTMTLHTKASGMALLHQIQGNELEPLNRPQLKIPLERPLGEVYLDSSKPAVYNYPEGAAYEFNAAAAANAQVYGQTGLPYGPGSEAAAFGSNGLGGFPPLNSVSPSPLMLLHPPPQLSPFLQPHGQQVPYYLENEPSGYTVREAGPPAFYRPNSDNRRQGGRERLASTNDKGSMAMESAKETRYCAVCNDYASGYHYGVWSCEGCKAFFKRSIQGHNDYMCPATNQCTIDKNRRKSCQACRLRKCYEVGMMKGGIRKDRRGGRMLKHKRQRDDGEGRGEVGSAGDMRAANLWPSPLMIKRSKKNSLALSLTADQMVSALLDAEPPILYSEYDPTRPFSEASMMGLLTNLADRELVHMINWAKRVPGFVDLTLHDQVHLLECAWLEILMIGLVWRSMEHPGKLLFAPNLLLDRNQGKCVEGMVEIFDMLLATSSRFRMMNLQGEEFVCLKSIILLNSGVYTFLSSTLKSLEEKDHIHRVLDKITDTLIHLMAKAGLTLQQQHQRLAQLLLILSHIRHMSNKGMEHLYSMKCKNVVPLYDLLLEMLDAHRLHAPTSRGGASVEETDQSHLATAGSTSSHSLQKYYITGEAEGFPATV
# Chain of Estrogen receptor beta (Homo sapiens) (Q92731 whole entry, looked up, the tested form may be a part): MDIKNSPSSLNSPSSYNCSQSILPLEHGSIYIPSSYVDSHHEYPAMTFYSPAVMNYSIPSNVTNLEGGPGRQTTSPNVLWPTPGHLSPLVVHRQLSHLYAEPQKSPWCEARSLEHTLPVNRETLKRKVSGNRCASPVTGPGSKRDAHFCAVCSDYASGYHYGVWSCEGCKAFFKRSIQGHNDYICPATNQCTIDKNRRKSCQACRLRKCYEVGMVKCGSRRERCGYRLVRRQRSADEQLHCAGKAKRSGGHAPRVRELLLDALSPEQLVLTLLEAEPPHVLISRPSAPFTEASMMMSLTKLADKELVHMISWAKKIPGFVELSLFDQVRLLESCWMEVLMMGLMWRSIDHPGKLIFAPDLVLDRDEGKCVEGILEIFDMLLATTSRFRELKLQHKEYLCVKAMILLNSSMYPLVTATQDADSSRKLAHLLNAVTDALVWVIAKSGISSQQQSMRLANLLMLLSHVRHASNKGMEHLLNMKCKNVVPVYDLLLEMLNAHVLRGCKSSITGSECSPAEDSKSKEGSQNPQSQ
structure (smiles),measurement,setting,value
CC(C)Oc1ccccc1O,Potency,[1],inactive
same,Potency,[2],inactive
same,Potency,[3],inactive
same,Potency,[4],inactive
same,Potency,[5],inactive
same,outcome,[6],inactive
same,Potency,[7],inactive
same,Potency,[8],inactive
same,Potency,[9],inactive
same,Potency,[10],inactive
same,Potency,[11],inactive
same,Potency,[12],inactive
same,Potency,[13],inactive
same,outcome,[14],inactive
CCCCCCCCCCCCCCCCCCCl,cytotoxicity increase,[1],0.0897% [at 6.97 µM]
same,"activity change, negative = cytotoxicity",[2],5.01% [at 8.39 µM]
same,"viability change, negative = cytotoxic",[3],5.37% [at 8.39 µM]
same,"activity change, negative = inhibition",[4],-0.369% [at 8.39 µM]
same,"activity change, negative = inhibition",[5],2.06% [at 8.39 µM]
same,"activity change, negative = cytotoxicity",[6],1.46% [at 8.39 µM]
same,"viability change, negative = cytotoxic",[7],3.36% [at 8.39 µM]
same,"viability change, negative = cytotoxic",[8],0.635% [at 8.39 µM]
same,activity change,[9],"0.949% [at 8.39 µM, stronger effect = higher value]"
same,"activity change, negative = inhibition",[10],-7.01% [at 8.39 µM]
same,activation,[15],-3.3% [at 8.39 µM]
same,"activity, negative = inhibition",[16],21.3% [at 8.39 µM]
same,"activity change, negative = cytotoxicity",[11],1.57% [at 8.39 µM]
same,"activity change, negative = cytotoxicity",[17],2.61% [at 8.39 µM]
same,"activity change, negative = cytotoxicity",[12],-0.0396% [at 8.39 µM]
same,activation,[13],0.705% [at 8.39 µM]
same,cAMP activity change,[14],-0.012% [at 8.39 µM]
O=C(O)c1ccc2cc(O)ccc2c1,Potency,[1],inactive
same,Potency,[2],inactive
same,Potency,[3],inactive
same,Potency,[4],inactive
same,Potency,[5],inactive
same,outcome,[6],inactive
same,Potency,[7],inactive
same,Potency,[8],inactive
same,Potency,[9],inactive
same,Potency,[10],inactive
same,Potency,[15],inactive
same,Potency,[16],inactive
same,Potency,[11],inactive
same,Potency,[17],inactive
same,Potency,[12],inactive
same,Potency,[13],inactive
O=C(O)c1ccc2c(c1)nc(C(=O)NC1CCN(C3CC3)CC1)n2Cc1cc(-c2ccc(Cl)s2)on1,cytotoxicity increase,[1],1.82% [at 15.8 µM]
same,"activity change, negative = cytotoxicity",[2],3.2% [at 19 µM]
same,"viability change, negative = cytotoxic",[3],1.29% [at 19 µM]
same,"activity change, negative = inhibition",[4],-4.46% [at 19 µM]
same,"activity change, negative = inhibition",[5],-4.76% [at 19 µM]
same,"activity change, negative = cytotoxicity",[6],0.77% [at 19 µM]
same,"viability change, negative = cytotoxic",[7],1.29% [at 19 µM]
same,"viability change, negative = cytotoxic",[8],0.451% [at 19 µM]
same,activity change,[9],"-5.1% [at 18.9 µM, stronger effect = higher value]"
same,"activity change, negative = inhibition",[10],-2.6% [at 19 µM]
same,activation,[15],-4.72% [at 19 µM]
same,"activity, negative = inhibition",[16],18.6% [at 19 µM]
same,"activity change, negative = cytotoxicity",[11],2.61% [at 19 µM]
same,"activity change, negative = cytotoxicity",[12],-12.8% [at 19 µM]
same,activation,[13],1.43% [at 19 µM]
same,cAMP activity change,[14],1.96% [at 18.9 µM]
O=C1c2ccccc2C(=O)C1c1ccc2cc(S(=O)(=O)O)cc(S(=O)(=O)O)c2n1,Potency,[1],inactive
same,Potency,[2],58.9 µM (active)
same,Potency,[3],58.9 µM (active)
same,Potency,[4],inactive
same,Potency,[5],0.589 µM (active)
same,outcome,[6],inactive
same,Potency,[7],29.5 µM (active)
same,Potency,[8],29.5 µM (active)
same,Potency,[9],inactive
same,Potency,[10],inactive
same,Potency,[15],inactive
same,Potency,[16],inactive
same,Potency,[11],29.5 µM (active)
same,Potency,[12],inactive
same,Potency,[13],inactive
same,outcome,[14],inactive
N#CCCCC(C#N)CCC#N (centres undefined),Potency,[1],inactive
same,Potency,[2],inactive
same,Potency,[3],inactive
same,Potency,[4],inactive
same,Potency,[5],inactive
same,outcome,[6],inactive
same,Potency,[7],inactive
same,Potency,[8],inactive
same,Potency,[9],inactive
same,Potency,[10],inactive
same,Potency,[11],inactive
same,Potency,[17],inactive
same,Potency,[12],inactive
same,Potency,[13],inactive
same,outcome,[14],inactive
